Source: PubChem BioAssay
Results filed as inconclusive are left out. Activity calls are given as the source filed them.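 The calls were made as follows, unless noted: active = GFP response, as percent of the DMSO control, above the screen-wide mean plus 3 SD, about 139; inconclusive = no response measured because the compound's own fluorescence interfered; inactive = the rest.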

Tests used:
[1] = yeast TOR pathway RPL19A-GFP modulators, primary screen, cell-based, S. cerevisiae, multiplex flow cytometry (AID 1862; in the data active = percent of DMSO control GFP below about 86%;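 also: lower values mimic rapamycin by blocking the RPL19A rise seen in DMSO cells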); conditions: S. cerevisiae RPL19A-GFP strain, flow cytometry fluorescence, 3 h; at 10 µM; stronger effect = lower value
[2] = modulators of MEP2-GFP levels in yeast, primary screen, S. cerevisiae, multiplex flow cytometry (AID 1867);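 also: median GFP channel fluorescence of barcode-gated MEP2-GFP cells measured by flow cytometry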; conditions: S. cerevisiae MEP2-GFP strain, 3 h, at 10 µM, stronger effect = higher value, 100% means same as DMSO wells
[3] = modulators of CIT2-GFP expression in yeast, primary screen, S. cerevisiae, GFP fusion, multiplex flow cytometry (AID 1870;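 active = percent response above a set limit, the screen-wide mean plus 3 SD, cut at about 130% in these data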;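 also: barcoded CIT2-GFP strain pooled with four other GFP strains with rapamycin as positive control; median GFP fluorescence per well over plate mean of DMSO wells so 100% = DMSO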); conditions: 3 h, at 10 µM, stronger effect = higher value
[4] = modulators of LAP4-GFP expression in yeast, primary screen, S. cerevisiae, multiplex flow cytometry (AID 1873;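 active = GFP signal, as percent of the solvent control, above the screen mean plus 3 SD, about 149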); conditions: 3 h, at 10 µM, stronger effect = higher value
[5] = modulators of AGP1-GFP expression in yeast TOR pathway, primary screen, cell-based, multiplex flow cytometry, S. cerevisiae (AID 1887;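 active = GFP signal above the screen-wide mean plus 3 SD, that is over about 124.5% of the solvent control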;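 also: AGP1-GFP fusion strain of S. cerevisiae within a five-strain barcoded multiplex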); conditions: 3 h, at 10 µM, stronger effect = higher value
[6] = inhibitors of CD8+ T cell-vesicle binding, pilot screen, LFA-1/ICAM-1 modulator project, MLPCN validation set, flow cytometry (AID 2523;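 active = response below a set limit, under 55% cells CD8-positive and vesicle-bound, and CD8 cells' 90th-percentile brightness under 279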;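 as to vesicle binding response: mean PE anti-B7-1 fluorescence of CD8+ cells relative to row control; 100% = QL9-loaded vesicles with DMSO vehicle in the same plate row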); conditions: 2C mouse CD8+ T cells, at 7 µM, stronger effect = lower value; double positive events: measured here: CD8+/vesicle+ event percentage
[7] = biological target: Integrin beta-1 (Homo sapiens) + Integrin alpha-4 (Homo sapiens) (UniProt P13612+P05556); assay: inhibition of HUTS-21 binding to VLA-4, pilot screen, VLA-4 allosteric modulator project, U937 cells, HUTS-21 mAb, flow cytometry, validation set (AID 2674;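 active = inhibition above 50%, about 3 SD of the validation set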;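 also: antibody binding induced by the VLA-4 ligand LDV present at three times its Kd; 0% = LDV ligand with antibody and no compound and 100% = antibody without LDV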); conditions: HUTS-21 LIBS mAb binding, at 6.7 µM, stronger effect = higher value, binding induced by LDV ligand
Sequence of Integrin beta-1 (Homo sapiens) + Integrin alpha-4 (Homo sapiens) (P05556 whole entry, looked up): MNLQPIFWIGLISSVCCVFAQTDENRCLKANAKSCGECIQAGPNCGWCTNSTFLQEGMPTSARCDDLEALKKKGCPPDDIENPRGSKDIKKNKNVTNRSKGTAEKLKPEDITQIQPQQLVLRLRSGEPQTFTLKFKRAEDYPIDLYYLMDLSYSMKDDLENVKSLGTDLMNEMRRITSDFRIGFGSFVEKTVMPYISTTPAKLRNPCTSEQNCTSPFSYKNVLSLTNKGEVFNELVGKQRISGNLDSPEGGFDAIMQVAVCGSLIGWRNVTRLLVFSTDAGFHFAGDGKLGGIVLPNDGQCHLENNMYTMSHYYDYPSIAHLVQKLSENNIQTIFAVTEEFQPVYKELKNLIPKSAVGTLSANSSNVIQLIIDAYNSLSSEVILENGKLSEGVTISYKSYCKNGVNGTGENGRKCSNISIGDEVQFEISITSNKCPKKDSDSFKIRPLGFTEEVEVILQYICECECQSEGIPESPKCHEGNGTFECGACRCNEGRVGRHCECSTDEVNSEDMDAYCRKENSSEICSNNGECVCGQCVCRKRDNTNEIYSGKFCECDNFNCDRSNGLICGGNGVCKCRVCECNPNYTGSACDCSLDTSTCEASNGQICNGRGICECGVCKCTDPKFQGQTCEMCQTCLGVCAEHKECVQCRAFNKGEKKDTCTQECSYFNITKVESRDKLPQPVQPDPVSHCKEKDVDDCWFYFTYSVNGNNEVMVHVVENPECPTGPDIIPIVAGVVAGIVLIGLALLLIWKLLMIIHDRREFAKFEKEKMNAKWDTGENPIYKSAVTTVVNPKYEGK
Sequence of Integrin beta-1 (Homo sapiens) + Integrin alpha-4 (Homo sapiens) (P13612 whole entry, looked up): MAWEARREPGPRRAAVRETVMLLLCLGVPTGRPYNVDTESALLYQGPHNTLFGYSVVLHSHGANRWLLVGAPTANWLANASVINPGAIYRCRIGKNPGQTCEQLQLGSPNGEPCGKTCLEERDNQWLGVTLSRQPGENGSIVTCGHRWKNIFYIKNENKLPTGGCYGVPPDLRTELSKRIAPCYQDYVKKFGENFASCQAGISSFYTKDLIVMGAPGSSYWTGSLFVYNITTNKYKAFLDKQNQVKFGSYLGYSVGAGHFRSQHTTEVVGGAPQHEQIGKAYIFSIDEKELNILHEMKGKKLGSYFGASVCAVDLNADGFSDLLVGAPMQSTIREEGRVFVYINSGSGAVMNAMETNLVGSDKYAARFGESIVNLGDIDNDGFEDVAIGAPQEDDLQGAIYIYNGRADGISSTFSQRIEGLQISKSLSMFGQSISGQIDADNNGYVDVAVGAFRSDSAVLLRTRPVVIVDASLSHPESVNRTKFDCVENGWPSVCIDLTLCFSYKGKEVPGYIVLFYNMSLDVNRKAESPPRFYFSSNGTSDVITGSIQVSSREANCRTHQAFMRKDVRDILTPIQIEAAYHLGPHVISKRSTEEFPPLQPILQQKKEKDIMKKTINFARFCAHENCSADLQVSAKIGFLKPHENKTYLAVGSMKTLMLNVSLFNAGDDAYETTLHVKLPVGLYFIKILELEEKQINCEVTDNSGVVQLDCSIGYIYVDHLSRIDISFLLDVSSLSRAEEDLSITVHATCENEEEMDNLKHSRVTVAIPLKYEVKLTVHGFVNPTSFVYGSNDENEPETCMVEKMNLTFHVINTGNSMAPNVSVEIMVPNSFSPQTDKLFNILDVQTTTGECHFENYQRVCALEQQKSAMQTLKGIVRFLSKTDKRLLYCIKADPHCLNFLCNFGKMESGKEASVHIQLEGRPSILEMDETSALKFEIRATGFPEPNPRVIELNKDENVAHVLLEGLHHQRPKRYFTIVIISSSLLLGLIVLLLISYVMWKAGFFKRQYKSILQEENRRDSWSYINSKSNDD

[8] = superoxide lowering in aged yeast cells, pilot screen, validation compound set (AID 2706;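 active = superoxide response below 65% of plate, a cut near 3 SD across the whole screen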;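 also: yeast exposed to compound for one week at 30 degrees C before staining; 100% = mean of all compound wells on the same plate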); conditions: S. cerevisiae aging, superoxide DHE fluorescence; at 10 µM; stronger effect = lower value
[9] = biological target: Beta-adrenergic receptor kinase 1 (Homo sapiens) (UniProt P25098); assay: GRK2 binders displacing RNA aptamer, biochemical, validation, human GRK2, bead flow cytometry (AID 488806;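 active = aptamer binding inhibition above 30%, about 3 SD of noise from non-fluorescent compounds; inactive = inhibition at or below 30%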); conditions: bead-bound GRK2, FAM-aptamer displacement, at 10 µM, stronger effect = higher value
Sequence of Beta-adrenergic receptor kinase 1 (Homo sapiens) (P25098 whole entry, looked up): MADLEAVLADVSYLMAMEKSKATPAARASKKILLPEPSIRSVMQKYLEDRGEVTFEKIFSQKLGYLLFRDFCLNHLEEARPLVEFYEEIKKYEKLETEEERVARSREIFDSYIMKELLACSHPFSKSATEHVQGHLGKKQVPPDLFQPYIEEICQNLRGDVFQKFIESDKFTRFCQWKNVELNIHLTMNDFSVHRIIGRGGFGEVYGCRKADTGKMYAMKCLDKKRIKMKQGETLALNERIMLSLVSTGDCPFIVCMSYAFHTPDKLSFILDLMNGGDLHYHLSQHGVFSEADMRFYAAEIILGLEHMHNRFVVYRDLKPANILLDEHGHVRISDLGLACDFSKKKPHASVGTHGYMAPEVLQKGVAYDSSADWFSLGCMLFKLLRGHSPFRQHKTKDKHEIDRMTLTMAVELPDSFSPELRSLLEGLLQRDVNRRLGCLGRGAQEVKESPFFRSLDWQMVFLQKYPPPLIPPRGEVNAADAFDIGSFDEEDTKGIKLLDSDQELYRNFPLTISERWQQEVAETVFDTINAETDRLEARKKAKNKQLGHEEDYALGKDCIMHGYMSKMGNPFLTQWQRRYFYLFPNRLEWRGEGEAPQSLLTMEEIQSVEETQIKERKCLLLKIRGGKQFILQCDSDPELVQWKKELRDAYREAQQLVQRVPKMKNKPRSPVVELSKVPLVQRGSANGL

[10] = biological target: Beta-2 adrenergic receptor (Homo sapiens) (UniProt P07550); assay: beta2AR agonists driving receptor internalization, pilot screen, cell-based, FAP fluorogen, flow cytometry, validation set (AID 504459;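 active = percent response above 42, roughly 3 SD of non-fluorescent test compounds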;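 also: agonist-driven loss of surface beta2AR via internalization measured by FAP dye flow cytometry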); conditions: Am2.2-beta2AR cells, FAP surface receptor flow cytometry; at 10 µM; stronger effect = higher value
Sequence of Beta-2 adrenergic receptor (Homo sapiens) (P07550 whole entry, looked up): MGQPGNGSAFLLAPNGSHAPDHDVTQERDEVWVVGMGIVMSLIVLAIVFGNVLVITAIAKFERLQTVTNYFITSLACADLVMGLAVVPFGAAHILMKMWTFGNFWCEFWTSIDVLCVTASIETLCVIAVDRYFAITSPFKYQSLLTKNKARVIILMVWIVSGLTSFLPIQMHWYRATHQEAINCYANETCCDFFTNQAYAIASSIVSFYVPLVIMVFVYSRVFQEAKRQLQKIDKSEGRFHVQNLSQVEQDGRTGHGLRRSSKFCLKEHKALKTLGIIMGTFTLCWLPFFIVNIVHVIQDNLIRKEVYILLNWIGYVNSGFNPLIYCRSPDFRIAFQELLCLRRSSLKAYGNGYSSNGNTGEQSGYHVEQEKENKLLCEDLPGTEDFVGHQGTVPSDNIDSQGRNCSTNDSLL

[11] = biological target: AP-2 complex subunit beta (Homo sapiens) (UniProt P63010); assay: inhibitors of arrestin peptide binding to AP2, pilot screen, biochemical, validation set, GST-AP2 beads, flow cytometry (AID 504541;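 active = inhibition above 54%, about 3 SD of non-fluorescent compounds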;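 also: AP2 carries R879A mutation and is captured from E. coli lysate; bead-bound FITC arrestin peptide fluorescence measuring arrestin peptide binding to AP2; 0% = DMSO wells and 100% = excess unlabeled arrestin peptide control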); conditions: FITC arrestin peptide, at 10 µM, stronger effect = higher value, AP2 beta2 appendage fragment, R879A mutant
Sequence of AP-2 complex subunit beta (Homo sapiens) (P63010 whole entry, looked up, the tested form may be a part, one chain of several): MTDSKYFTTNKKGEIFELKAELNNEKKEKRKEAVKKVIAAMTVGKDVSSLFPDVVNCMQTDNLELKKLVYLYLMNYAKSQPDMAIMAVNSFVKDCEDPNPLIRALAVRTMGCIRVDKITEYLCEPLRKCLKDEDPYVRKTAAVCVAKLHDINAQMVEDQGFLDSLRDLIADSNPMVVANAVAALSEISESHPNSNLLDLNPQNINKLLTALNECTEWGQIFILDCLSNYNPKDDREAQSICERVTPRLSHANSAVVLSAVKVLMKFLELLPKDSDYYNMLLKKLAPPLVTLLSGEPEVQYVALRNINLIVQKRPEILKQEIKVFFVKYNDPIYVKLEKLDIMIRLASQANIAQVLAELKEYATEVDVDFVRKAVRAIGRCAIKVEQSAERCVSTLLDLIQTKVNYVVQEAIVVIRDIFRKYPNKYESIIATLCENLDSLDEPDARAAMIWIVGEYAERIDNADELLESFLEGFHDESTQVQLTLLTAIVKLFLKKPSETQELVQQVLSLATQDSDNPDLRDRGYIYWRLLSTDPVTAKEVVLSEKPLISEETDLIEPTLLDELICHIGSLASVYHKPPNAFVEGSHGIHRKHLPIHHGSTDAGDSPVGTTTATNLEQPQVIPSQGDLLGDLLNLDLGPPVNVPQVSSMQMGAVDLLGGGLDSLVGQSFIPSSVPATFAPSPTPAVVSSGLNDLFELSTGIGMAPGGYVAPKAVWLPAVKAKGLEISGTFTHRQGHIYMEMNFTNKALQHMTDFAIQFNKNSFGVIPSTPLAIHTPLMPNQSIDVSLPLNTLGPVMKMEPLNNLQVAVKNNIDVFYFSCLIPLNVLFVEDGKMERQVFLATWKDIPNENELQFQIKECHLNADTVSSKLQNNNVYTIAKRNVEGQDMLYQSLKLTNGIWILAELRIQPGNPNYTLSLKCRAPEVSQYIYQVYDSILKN

[12] = yeast V-ATPase proton transport modulators, S. cerevisiae, pHLuorin, HTS validation (AID 504600; in the data active = response above about 15%;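 also: plate controls were DMSO for no effect and reference compound for full effect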); conditions: S. cerevisiae pHLuorin cytosolic pH, at 10 µM, stronger effect = higher value
[13] = system: anti-desmoglein-3 scFv antibody binding to human DSG3; assay: inhibitors of anti-DSG3 scFv binding to DSG3, pilot screen, biochemical, validation compound set, bead-based, flow cytometry (AID 588368;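 active = binding below the plate cutoff, the plate median minus 3 SD, with a reading above zero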;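 also: signal is the median channel fluorescence of bead-bound GFP antibody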); conditions: Protein G beads, DSG3-Fc, scFv-GFP binding, at 10 µM, stronger effect = lower value
[14] = inhibitors of fungal efflux pumps CDR1, CDR2, MDR1, pilot screen, validation compound set, multiplex, phenotypic (AID 588506;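 active = efflux inhibition above 0.42, the validation set average plus 4 SD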;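 also: Nile Red retained in cells so higher fluorescence means more efflux inhibition; 0 = negative control wells and 1 = enniatin B 25 µM full block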); conditions: S. cerevisiae pump-expressing triplex, Nile Red efflux flow cytometry; at 10 µM; stronger effect = higher value; the pumps come from Candida albicans
[15] = biological target: ATP-binding cassette sub-family B member 6 (Homo sapiens) (UniProt Q9NP58); assay: ABCB6 transporter inhibitors, pilot screen, K562-ABCB6 cells, flow cytometry, validation set (AID 588550;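 active = inhibition above the screen-wide mean plus 3 SD, about 51%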;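 also: 0% = DMSO wells and 100% = benzethonium chloride 70 µM positive control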); conditions: K562-ABCB6 porphyrin accumulation, 1 h, at 10 µM, stronger effect = higher value
Sequence of ATP-binding cassette sub-family B member 6 (Homo sapiens) (Q9NP58 whole entry, looked up): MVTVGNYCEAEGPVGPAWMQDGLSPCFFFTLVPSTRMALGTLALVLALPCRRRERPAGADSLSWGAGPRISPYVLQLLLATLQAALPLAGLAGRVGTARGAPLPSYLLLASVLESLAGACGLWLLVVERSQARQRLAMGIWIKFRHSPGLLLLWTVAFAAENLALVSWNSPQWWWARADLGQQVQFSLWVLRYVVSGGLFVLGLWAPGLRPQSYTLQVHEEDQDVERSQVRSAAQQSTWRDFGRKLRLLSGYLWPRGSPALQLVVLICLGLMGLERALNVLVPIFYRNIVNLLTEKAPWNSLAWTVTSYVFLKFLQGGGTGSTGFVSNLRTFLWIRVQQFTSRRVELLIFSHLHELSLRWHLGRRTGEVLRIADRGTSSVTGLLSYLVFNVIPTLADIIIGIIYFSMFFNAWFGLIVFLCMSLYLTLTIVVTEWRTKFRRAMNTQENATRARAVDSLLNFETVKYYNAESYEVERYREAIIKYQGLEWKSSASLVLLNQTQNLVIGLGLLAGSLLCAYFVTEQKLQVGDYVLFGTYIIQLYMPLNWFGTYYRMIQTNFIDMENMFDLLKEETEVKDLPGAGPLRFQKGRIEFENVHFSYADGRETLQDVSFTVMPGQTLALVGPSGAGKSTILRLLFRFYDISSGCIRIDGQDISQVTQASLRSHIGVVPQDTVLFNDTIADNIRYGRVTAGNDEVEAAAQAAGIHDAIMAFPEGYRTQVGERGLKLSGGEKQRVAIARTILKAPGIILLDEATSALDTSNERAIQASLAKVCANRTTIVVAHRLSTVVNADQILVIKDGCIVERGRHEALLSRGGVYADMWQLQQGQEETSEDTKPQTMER

[16] = promoters of myeloid differentiation in arrested cells, primary screen, cell-based, GFP/MAC1 double positive, flow cytometry, validation set (AID 588685;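 active = differentiation response of at least 50%, scaled between solvent and reference control, from cells with both markers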;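 also: compound exposure lasts four days before antibody staining and flow analysis; 0% = DMSO wells and 100% = 5 µM fulvestrant positive control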); conditions: ER-HoxA9 marrow cells, stronger effect = higher value, normalized: vehicle 0, fulvestrant 100

CN(C)CCOCCOc1ccc(Cl)cc1Br
47.1%: double positive events [6]
inactive: percent of DMSO control GFP [1] 93.7% | GFP response vs DMSO [2] 119% | percent response of DMSO control [3] 101% | GFP response vs DMSO [4] 77% | GFP response, % of DMSO [5] 90.3% | vesicle binding response [6] 160% | inhibition [7] -2.27% | superoxide response (% of plate) [8] 97.8% | aptamer binding inhibition [9] -6% | response [10] -10% | inhibition [11] -6.43% | response [12] 1.08% | binding (% of control) [13] 105% | efflux inhibition (fraction of control) [14] 0.09 | inhibition [15] 4% | differentiation response [16] 13.1%

CC(=O)N(C(C)=O)c1nc2nc(C)cc(C)n2n1
67.9%: double positive events [6]
inactive: percent of DMSO control GFP [1] 94.6% | GFP response vs DMSO [2] 133% | percent response of DMSO control [3] 110% | GFP response vs DMSO [4] 86.4% | GFP response, % of DMSO [5] 107% | vesicle binding response [6] 236% | inhibition [7] 0.64% | superoxide response (% of plate) [8] 98.5% | aptamer binding inhibition [9] 6% | response [10] -13.9% | inhibition [11] -10.8% | response [12] -0.39% | binding (% of control) [13] 102% | efflux inhibition (fraction of control) [14] -0.13 | inhibition [15] 11% | differentiation response [16] -6.55%

CC(=O)OC(C)C[N+](C)(C)C (stereo not given)
65.5%: double positive events [6]
inactive: percent of DMSO control GFP [1] 103% | GFP response vs DMSO [2] 102% | percent response of DMSO control [3] 96.4% | GFP response vs DMSO [4] 115% | GFP response, % of DMSO [5] 124% | vesicle binding response [6] 191% | inhibition [7] -7.08% | superoxide response (% of plate) [8] 86.6% | aptamer binding inhibition [9] 5% | response [10] -16.2% | inhibition [11] -17.2% | response [12] 0.37% | binding (% of control) [13] 107% | efflux inhibition (fraction of control) [14] 0 | inhibition [15] 6% | differentiation response [16] 6.83%

Cn1cc(CN2CCN(CCO)CC2)c(-c2ccc(Oc3ccccc3)cc2)n1
inactive: percent of DMSO control GFP [1] 102% | GFP response vs DMSO [2] 102% | percent response of DMSO control [3] 96.7% | GFP response vs DMSO [4] 114% | GFP response, % of DMSO [5] 100% | vesicle binding response [6] 244% | inhibition [7] 13.2% | superoxide response (% of plate) [8] 82.1% | aptamer binding inhibition [9] 0% | response [10] 11.3% | inhibition [11] -1.86% | response [12] 3.7% | binding (% of control) [13] 99.7% | efflux inhibition (fraction of control) [14] -0.28 | inhibition [15] 6% | differentiation response [16] 15.2%
61%: double positive events [6]

Cc1cccc(-n2c(Cc3ccccc3)n[nH]c2=S)c1
61.2%: double positive events [6]
inactive: percent of DMSO control GFP [1] 93.9% | GFP response vs DMSO [2] 106% | percent response of DMSO control [3] 88.2% | GFP response vs DMSO [4] 124% | GFP response, % of DMSO [5] 100% | vesicle binding response [6] 102% | inhibition [7] -18.2% | superoxide response (% of plate) [8] 103% | aptamer binding inhibition [9] 4% | response [10] -0.19% | inhibition [11] -2.3% | response [12] 1.08% | binding (% of control) [13] 95.5% | efflux inhibition (fraction of control) [14] -0.1 | inhibition [15] 4% | differentiation response [16] -13.6%

C=CCOC(=O)C1=C(C)NC(=O)NC1/C=C/c1ccccc1OC (stereo not given)
57.9%: double positive events [6]
inactive: percent of DMSO control GFP [1] 100% | GFP response vs DMSO [2] 101% | percent response of DMSO control [3] 103% | GFP response vs DMSO [4] 103% | GFP response, % of DMSO [5] 108% | vesicle binding response [6] 97% | inhibition [7] -1.09% | superoxide response (% of plate) [8] 115% | aptamer binding inhibition [9] 1% | response [10] -4.89% | inhibition [11] -14.7% | response [12] 6.85% | binding (% of control) [13] 106% | efflux inhibition (fraction of control) [14] -0.03 | inhibition [15] 9% | differentiation response [16] -1.65%

CC1(C)C(=O)OC(c2cccs2)C2(CCCCC2)C1=O (stereo not given)
61.1%: double positive events [6]
inactive: percent of DMSO control GFP [1] 99.2% | GFP response vs DMSO [2] 108% | percent response of DMSO control [3] 96.6% | GFP response vs DMSO [4] 105% | GFP response, % of DMSO [5] 97.5% | vesicle binding response [6] 228% | inhibition [7] -18.1% | superoxide response (% of plate) [8] 109% | aptamer binding inhibition [9] 0% | response [10] 3.42% | inhibition [11] 44.8% | response [12] -2.62% | binding (% of control) [13] 97.4% | efflux inhibition (fraction of control) [14] -0.01 | inhibition [15] 2%
active: differentiation response [16] 53%

CCOC(=O)C1CCCN(Cc2nc(Cc3cccc(F)c3)no2)C1 (stereo not given)
58.5%: double positive events [6]
inactive: percent of DMSO control GFP [1] 99.1% | GFP response vs DMSO [2] 92.6% | percent response of DMSO control [3] 92.4% | GFP response vs DMSO [4] 94.8% | GFP response, % of DMSO [5] 87.2% | vesicle binding response [6] 172% | inhibition [7] 5.61% | superoxide response (% of plate) [8] 90.5% | aptamer binding inhibition [9] -1% | response [10] 20.7% | inhibition [11] 3.77% | response [12] -3.88% | binding (% of control) [13] 106% | efflux inhibition (fraction of control) [14] 0.1 | inhibition [15] 10% | differentiation response [16] 8.59%

Cc1cc(O)c2/c(=N\N)c(-c3csc(C)n3)coc2c1
56.7%: double positive events [6]
inactive: percent of DMSO control GFP [1] 105% | GFP response vs DMSO [2] 107% | percent response of DMSO control [3] 102% | GFP response vs DMSO [4] 106% | GFP response, % of DMSO [5] 110% | vesicle binding response [6] 96.1% | inhibition [7] 5.61% | superoxide response (% of plate) [8] 102% | aptamer binding inhibition [9] 3% | response [10] 2.22% | inhibition [11] -8.85% | response [12] -3.38% | binding (% of control) [13] 99.8% | efflux inhibition (fraction of control) [14] -0.16 | inhibition [15] 3% | differentiation response [16] -0.18%

CN1CC2CCCC3(C1)C(=O)NC1(CCCCC1)N=C23 (stereo not given)
58.9%: double positive events [6]
inactive: percent of DMSO control GFP [1] 105% | GFP response vs DMSO [2] 105% | percent response of DMSO control [3] 111% | GFP response vs DMSO [4] 97.3% | GFP response, % of DMSO [5] 107% | vesicle binding response [6] 281% | inhibition [7] 3.7% | superoxide response (% of plate) [8] 103% | aptamer binding inhibition [9] 1% | response [10] -7.22% | inhibition [11] -5.67% | response [12] 3.54% | binding (% of control) [13] 99% | efflux inhibition (fraction of control) [14] -0.26 | inhibition [15] 1% | differentiation response [16] -6.6%
